# Test results: ChEMBL document CHEMBL3988442, “University of Dundee, Small-Polar-MMV Screening Library” (2021)
# The whole screen tested about 48,000 compounds, of which about 13,000 (27%) showed an effect of 50% or more. The list shows a part of the results.
# Test system: Wolbachia pipientis
# Assay: Anti-Wolbachia Cell-Based Screen
# Type: functional
# Parameters: scale not given: in the data most compounds retested in dose-response had high values
# Conditions: 5 µM
row,Structure (SMILES),Percent Effect
1,CCOCCn1nc(C)cc1C(=O)N1CCCC[C@H](N(C)C)C1,-3.082%
2,COc1ccc(C[C@H]2CN(Cc3ccoc3)CC[C@H]2OC)cc1.O=C(O)C(F)(F)F,63.46%
3,Cc1ccc(S(=O)(=O)NC(=O)COc2cccc(C#N)c2)c(C)c1,41.14%
4,CC(CCNC(=O)NCCNc1cnccn1)c1ccccc1 (centres undefined),0.7277%
5,Cc1ncsc1C(=O)NCc1cccnc1N(C)CCc1ccccn1,6.517%
6,O=C(O)C(F)(F)F.O=C(O)C(F)(F)F.c1ccc(CN2CCCn3nnc(COc4ccccn4)c3C2)nc1,-12.56%
7,Cc1ccc2cccc(C(=O)NCCOCC3CC3)c2n1,4.026%
8,Cc1ccc2c(c1)OCCCC2NCc1nccn1CC(C)C (centres undefined),-15.26%
9,CCc1cc(N[C@@H](CO)C(N)=O)n2nc(C)c(C)c2n1,2.16%
10,FC(F)(F)c1n[nH]c2c1CN(Cc1cn3ccccc3n1)CC2,10.05%
11,O=C(CCc1nc(Cl)n[nH]1)N1C[C@@H](CN2CCCCCC2)[C@@H](CO)C1,5.284%
12,Cc1n[nH]c(C)c1Sc1ccccc1NC(=O)N1CCN(C)CC1,1.27%
13,CC(C)(C)NC(=O)C1CSCN1S(=O)(=O)c1ccc(F)cc1 (centres undefined),5.212%
14,CCN(Cc1noc(CC(C)C)n1)C[C@]1(O)CCCN2CCCC[C@@H]21,2.054%
15,Cc1ncsc1CN1CCC2(CC1)CC(=O)N(Cc1ccc(Cl)cc1)C2,-0.4744%
16,Cc1ccc(CNc2ccn(CCc3ccncc3)n2)s1,19.44%
17,Cc1ccc(N(C)Cc2nnnn2C2CC2)c(C)c1,-2.761%
18,COc1ccc(C)c(NC(=O)NCc2cccc(N(C)C)n2)c1,-15.2%
19,Cn1cccc1C(=O)COc1ccc(S(N)(=O)=O)cc1,87.78%
20,Cc1ccc(N2CCN(Cc3ccccc3)C3(CCNCC3)C2=O)cn1.O=C(O)C(F)(F)F,-1.603%
21,COc1cccc(-c2noc(C3CCN(CC(N)=O)C3)n2)c1 (centres undefined),113.2%
22,O=C(NCc1ccccc1CO)Nc1ccc2c(c1)CCC2,-12.78%
23,Cc1noc(C2CCCCN2C(=O)NCc2ccco2)n1 (centres undefined),91.67%

row,Structure (SMILES),Percent Effect
1,O=C(c1cccc(S(=O)(=O)NCCCc2ccco2)c1)N1CCOCC1,28.12%
2,COCCSc1ccc(C(C)NC(=O)Nc2cccnc2)cc1 (centres undefined),-3.032%
3,Cc1cc(C)n(C2CN(C(=O)Cn3c(C)cc(=O)c4ccccc43)C2)n1,17.29%
4,Cc1cccc(-c2nc(CN3CCCCC3Cn3cncn3)no2)c1 (centres undefined),-2.041%
5,Cc1cccc(CN2CC3(CCN(C(=O)C4CC4)CC3)OCC2=O)n1,113.2%
6,CCCc1c(C2CCOC(C)(C)C2)nc(N)c(C#N)c1-c1cnn(C)c1 (centres undefined),105.7%
7,CN1CCN(c2cc(CNC(=O)c3ccc(=O)[nH]n3)ccn2)CC1,7.081%
8,Cc1nc(CN2CCCC(N(C)c3cnc4ccccc4n3)C2)no1 (centres undefined),-0.8744%
9,CCc1nnc(SCC(=O)N2CCc3[nH]nc(C4CCC4)c3C2)o1,38.87%
10,CC(C)CNC(=O)c1ccc(NC(=O)NC(C)c2ccccn2)cc1 (centres undefined),-15.83%
11,Cc1cnc(C(=O)N2CCCC(n3cncn3)C2)cn1 (centres undefined),95.37%
12,Cc1nc(C)c(C(=O)NCCOc2ccc(C(F)(F)F)cn2)o1,-28.79%
13,Cc1cnccc1N1CCCN(C(=O)CCCS(N)(=O)=O)CC1,5.967%
14,CC(C)n1cnnc1CN(C)C(=O)C1CCCN(CC(N)=O)C1 (centres undefined),92.86%
15,Cc1cc(C)cc(OCCC(=O)N2CCOCC2c2ncon2)c1 (centres undefined),-11.58%
16,COCC(=O)N1CCN(C(C)c2ncc(-c3ccccc3)o2)CC1 (centres undefined),108.5%
17,O=C(CN1CCC2(CCCN(CCO)C2=O)C1)NCCc1ccccc1 (centres undefined),3.055%
18,CC(=O)NCCc1ccc(C(=O)N2CCCC2c2cnn(C)c2)cc1 (centres undefined),2.733%
19,Cn1cnc2c1CCN(Cc1csc(-c3ccsc3)n1)C2,1.661%
20,CCC(C)(C)NC(=O)c1ncn2c1CN(C)S(=O)(=O)c1ccccc1-2.O=C(O)C(F)(F)F,117.1%
21,CCOCCCC(=O)Nc1c(-c2ccc(F)cc2)ncn1C,-11.11%
22,CO[C@H]1C[C@@H]2CN(C(=O)c3ccc(C)s3)C[C@@H]2C1,128.5%
23,CCn1ncc2c1NC(=O)C(C#N)C21CCCC1 (centres undefined),21.97%

row,Structure (SMILES),Percent Effect
1,CN(C)c1nc2c(c(N(C)C)n1)CCN(C(=O)CN1C[C@@H]3CC[C@H]1C3)C2,-4.711%
2,CC(=O)N1CCC2(CC1)CN(C(C)C)c1ccc(F)cc12,93.83%
3,CSc1cccc(CNC(=O)C2CC(=O)N(CCN(C)C)C2)c1 (centres undefined),8.737%
4,O=C(NCc1ccc(-n2cncn2)nc1)c1cnccn1,91.78%
5,Cc1ccc(C(=O)N2C[C@@H](N3CCN(C)CC3)[C@H]3OCCC[C@H]32)cn1,115.4%
6,O=C(CSc1ccccn1)N1C[C@H]2CC[C@@H]1CN(Cc1cscn1)C2,3.579%
7,CN(C)C(=O)CN(C)C(=O)c1cccn1CCc1ccccc1,-9.709%
8,c1cnn(CC2CCCN2Cc2ccc(-n3cccn3)cc2)c1 (centres undefined),123%
9,Cn1ccc(C(=O)NC2CCC23CCN(C(=O)c2ccncc2)CC3)c1.O=C(O)C(F)(F)F (centres undefined),-9.033%
10,Cc1cccc(-c2noc([C@@H]3Cc4nc[nH]c4CN3)n2)c1,-0.5604%
11,COc1ccnc(N2C[C@@H](NS(=O)(=O)N(C)C)[C@H](C(C)C)C2)n1,1.494%
12,NCc1cccc(-c2cccnc2C(=O)NCCCN2CCOCC2)c1,156.6%
13,CCN(Cc1nonc1C)C(=O)c1cnccn1,-6.24%
14,CC(NC(=O)NCCCOc1ccccc1F)c1nncn1C (centres undefined),6.488%
15,CCc1ccc(S(=O)(=O)Nc2cc(OC)c(OC)cc2C(=O)O)s1,-0.559%
16,CCNC(=O)c1ccnc(NCC2COc3cc(OC)ccc3C2)c1 (centres undefined),-7.933%
17,CSCCC1c2nc[nH]c2CCN1Cc1ccnc2ccccc12 (centres undefined),14.89%
18,COCC1c2c(cnn2CC2CC2)CCN1Cc1ccsc1.O=C(O)C(F)(F)F.O=C(O)C(F)(F)F (centres undefined),107.6%
19,CC(C)c1nc2n(n1)CC(NCc1nc(-c3ccsc3)no1)CC2 (centres undefined),-1.114%
20,CC(=O)Nc1ncc(S(=O)(=O)Nc2ccc(F)cc2F)s1,11.75%
21,Cc1noc(C)c1CCCNC(=O)Nc1ccc2c(c1)COC2,12.5%
22,O=S(=O)(C/C=C/c1ccccc1)Cc1nc(C2CC2)no1,14.62%
23,Cc1nc(CN2CCN(C)C(=O)C23CCN(CC2CCCC2)CC3)cs1,121.4%
